Assay results from PubChem BioAssay (NCATS).
Records with an inconclusive call do not appear. Where a call stands in place of a potency, no number is given. Active and inactive are the calls of the source. Calls follow the shape of the dose curve; as a rule, active = well fitted curve in the direction sought with a large enough effect; inconclusive = small, poorly fitted or top-dose-only effect, or another doubt; inactive = no such curve, though single readings can be large; an effect the other way counts as inactive or inconclusive.

Tests used:
[1] = target: DNA repair nuclease/redox regulator APEX1 (Homo sapiens) (UniProt P27695); assay: qHTS Validation Assay for Inhibitors of the Human Apurinic/apyrimidinic Endonuclease 1 (APE1) (AID 1705;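 also: TAMRA fluorescence gain over two minutes as APE1 cuts a quenched THF abasic duplex; series mostly up to about 57 µM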)
Chain of DNA repair nuclease/redox regulator APEX1 (Homo sapiens) (P27695 whole entry, looked up): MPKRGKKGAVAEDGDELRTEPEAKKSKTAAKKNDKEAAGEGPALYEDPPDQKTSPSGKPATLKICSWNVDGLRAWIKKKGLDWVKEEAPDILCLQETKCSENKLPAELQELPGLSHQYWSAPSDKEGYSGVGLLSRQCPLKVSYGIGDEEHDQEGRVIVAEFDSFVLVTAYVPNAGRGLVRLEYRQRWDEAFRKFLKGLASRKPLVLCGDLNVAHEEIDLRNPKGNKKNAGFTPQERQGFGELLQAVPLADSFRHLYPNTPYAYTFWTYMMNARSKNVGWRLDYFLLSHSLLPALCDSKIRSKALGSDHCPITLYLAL
How it was run: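 Activity read as rising fluorescence (598 nm emission, 525 nm excitation) from incision of a TAMRA/BHQ-2 duplex carrying a THF abasic site (50 nM). Compound and enzyme sat 15 min at RT before substrate start; signal change between first and third 60-s reads.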

[2] = Counterscreen for APE1 Inhibitors: Fluorescent Dye Displacement Validation Assay (AID 1707)
How it was run: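 ThO 250 nM + dsDNA 50 nM (THF abasic site, 5'-TAMRA), Tris-HCl pH7.5/50mM NaCl/2 mM MgCl2/0.01% Tween-20; compounds pin-transferred; ex 480/em 540 nm endpoint. Neutral = no compound; no-DNA ThO wells = negative control.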

[3] = target: Endonuclease 4 (Escherichia coli (strain K12)) (UniProt P0A6C1); assay: Counterscreen for APE1 Inhibitors: qHTS Validation Assay for Inhibitors of Endonuclease IV (AID 1708)
How it was run: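 Enzymatic AP-site incision assay using a double-stranded THF substrate labelled with TAMRA and BHQ-2; released fluorescence signals activity. Enzyme 2 nM, substrate 50 nM, 15 min compound preincubation.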

[4] = qHTS for differential inhibitors of proliferation of Plasmodium falciparum line 7G8 (AID 1815);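 also: parasite growth measured after three days of incubation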; also: potency is read from the fitted curve at half-maximal effect
[5] = qHTS for differential inhibitors of proliferation of Plasmodium falciparum line GB4 (AID 1816); settings: Potency: Plasmodium falciparum GB4 proliferation inhibition;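 also: parasite growth measured after 72 h incubation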; also: potency is read from the fitted curve at half-maximal effect
[6] = qHTS for differential inhibitors of proliferation of Plasmodium falciparum line 3D7 (AID 1876); also: potency is read from the fitted curve at half-maximal effect
[7] = qHTS for differential inhibitors of proliferation of Plasmodium falciparum line D10 (AID 1877);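 also: parasites grown with compound for 72 h before DNA staining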; also: potency is read from the fitted curve at half-maximal effect
[8] = qHTS for differential inhibitors of proliferation of Plasmodium falciparum line W2 (AID 1883); settings: Potency: Plasmodium falciparum W2 proliferation inhibition;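 also: parasites grown with compound for 72 h before lysis and staining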; also: potency is read from the fitted curve at half-maximal effect
[9] = target: Ferritin light chain (Equus caballus) (UniProt P02791); assay: qHTS Validation Assay for Identification of Novel General Anesthetics (AID 2323); also: series mostly up to about 77 µM
Chain of Ferritin light chain (Equus caballus) (P02791 2-175 limits assumed): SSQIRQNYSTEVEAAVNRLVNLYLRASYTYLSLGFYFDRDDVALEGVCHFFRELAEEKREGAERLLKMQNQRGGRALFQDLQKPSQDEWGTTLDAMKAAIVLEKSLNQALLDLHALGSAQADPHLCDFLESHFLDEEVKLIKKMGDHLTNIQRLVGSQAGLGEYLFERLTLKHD
How it was run: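 Competitive displacement of the profluorescent anesthetic 1-AMA (50% saturated, PBS) from 10 uM apoferritin, 10 min, room temperature. Activity is normalized 380/535 nm fluorescence; concentration-response fitted with a four-parameter Hill equation.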

[10] = target: ATP-dependent DNA helicase Q1 (Homo sapiens) (UniProt P46063); assay: qHTS Validation Assay for Inhibitors of RecQ-Like Dna Helicase 1 (RECQ1) (AID 2353)
Chain of ATP-dependent DNA helicase Q1 (Homo sapiens) (P46063 whole entry, looked up): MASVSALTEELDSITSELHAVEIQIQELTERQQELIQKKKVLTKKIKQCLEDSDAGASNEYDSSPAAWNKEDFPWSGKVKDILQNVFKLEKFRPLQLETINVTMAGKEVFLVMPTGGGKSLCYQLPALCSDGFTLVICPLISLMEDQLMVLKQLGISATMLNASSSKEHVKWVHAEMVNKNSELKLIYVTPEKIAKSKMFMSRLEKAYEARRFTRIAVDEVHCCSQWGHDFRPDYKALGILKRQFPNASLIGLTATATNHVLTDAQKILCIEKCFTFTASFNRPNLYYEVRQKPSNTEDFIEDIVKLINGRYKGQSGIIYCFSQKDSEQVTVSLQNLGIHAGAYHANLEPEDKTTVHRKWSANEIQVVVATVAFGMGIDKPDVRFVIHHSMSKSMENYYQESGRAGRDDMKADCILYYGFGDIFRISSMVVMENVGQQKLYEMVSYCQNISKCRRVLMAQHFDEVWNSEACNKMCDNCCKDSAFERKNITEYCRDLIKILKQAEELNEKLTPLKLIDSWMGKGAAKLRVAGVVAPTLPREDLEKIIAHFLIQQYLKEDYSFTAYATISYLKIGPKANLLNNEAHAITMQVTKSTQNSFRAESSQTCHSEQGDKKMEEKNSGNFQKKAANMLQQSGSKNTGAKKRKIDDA
How it was run: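 50 nM RECQ1T1 preincubated 15 min with compound in Tris pH 8.0 buffer with MgCl2, DTT, Tween-20 and 2.5 ug/ml poly(dI-dC); started with 200 nM TAMRA/BHQ-2 forked duplex and 2 mM ATP. Unwinding read as fluorescence (525/598 nm), two reads 2 h apart.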

[11] = Cytometric Cell-Based qHTS for Inhibitors of the mTORC1 Signaling Pathway in MEF (Tsc2-/-, p53-/-) Cells (AID 2660);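 also: Tsc2 and p53 null MEFs carrying empty vector with compound for 24 h; percent of cells above a phospho-rpS6 to PI ratio cutoff in each well; series mostly up to about 38 µM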
How it was run: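 Percent of cells positive for normalized phospho-S6 staining is reported, with the cutoff set from rapamycin (7.5 nM) versus DMSO wells. Tsc2-/-, p53-/- MEFs received compound for 24 hrs.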

[12] = High Content Imaging Cell-Based qHTS for Inhibitors of the mTORC1 Signaling Pathway in MEF (Tsc2-/-, p53-/-) Cells (AID 2666);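 also: percent of cells scored positive for phospho-rpS6 Ser235/236 immunostaining by imaging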
How it was run: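 Cells were plated, dosed with compound after 24 hrs, and incubated another 24 hrs at 37 degree Celsius. Fixed cells were immunostained for phospho-rpS6 Ser235/236 and counterstained, and the normalized signal was scored as % active cells against rapamycin and DMSO controls.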

[13] = High Content Imaging Cell-Based qHTS for Inhibitors of the mTORC1 Signaling Pathway in MEF Cells (AID 2667);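 also: Tsc2-/- p53-/- MEFs stably re-expressing wild-type Tsc2 exposed 24 h; series mostly up to about 38 µM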
How it was run: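 Immunofluorescence for rpS6 phosphorylation in MEFs of Tsc2-/-, p53-/- background rescued with WT Tsc2. Compound exposure lasted 24 hrs. Inhibition was scored against rapamycin-treated control wells.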

[14] = Validation screen for small molecules that induce DNA re-replication in MCF 10A normal breast cells (AID 463097); also: nearly all actives have a fitted effect of over 60% in size; also: potency is read from the fitted curve at half-maximal effect
How it was run: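 Read-out is Hoechst total nuclear intensity by fluorescence scanning imager, flagging increased high-DNA-content nuclei. Compounds were incubated with MCF 10A cells for 48 hr (37 C, 5% CO2) before 40 min staining.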

[15] = target: Ubiquitin carboxyl-terminal hydrolase 2 (Homo sapiens) (UniProt O75604); assay: qHTS Validation Assay for Inhibitors of Ubiquitin-specific Protease USP2a Using CHOP2 as the Reporter (AID 463106)
Chain of Ubiquitin carboxyl-terminal hydrolase 2 (Homo sapiens) (O75604 whole entry, looked up): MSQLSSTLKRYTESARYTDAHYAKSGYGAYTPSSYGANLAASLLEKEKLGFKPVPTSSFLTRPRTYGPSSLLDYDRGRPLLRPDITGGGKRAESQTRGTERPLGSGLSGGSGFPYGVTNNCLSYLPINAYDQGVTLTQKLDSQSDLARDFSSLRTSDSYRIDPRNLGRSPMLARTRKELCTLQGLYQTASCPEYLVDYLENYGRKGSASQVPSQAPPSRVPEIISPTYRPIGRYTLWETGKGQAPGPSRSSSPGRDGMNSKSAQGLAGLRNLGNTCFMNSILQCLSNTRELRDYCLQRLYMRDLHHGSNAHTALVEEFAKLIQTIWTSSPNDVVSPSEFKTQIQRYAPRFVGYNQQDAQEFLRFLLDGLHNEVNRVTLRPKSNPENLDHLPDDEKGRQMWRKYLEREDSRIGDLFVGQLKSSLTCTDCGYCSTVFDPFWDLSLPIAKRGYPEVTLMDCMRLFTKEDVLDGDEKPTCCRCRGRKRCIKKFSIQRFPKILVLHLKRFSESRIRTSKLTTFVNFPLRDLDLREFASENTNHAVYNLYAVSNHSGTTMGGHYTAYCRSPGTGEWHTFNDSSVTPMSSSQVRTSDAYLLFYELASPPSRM
How it was run: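 10nM USP2 core + cpd, 30min RT; add 25nM Ub-CHOP2/25nM substrate; 60min RT; FI 485/531nm. Buffer Tris pH 8.0, CaCl2, BME, CHAPS. Norm. to NEM = 100% inhibition; time-zero read flags fluorescent artifacts.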

[16] = qHTS for differential inhibitors of proliferation of Plasmodium falciparum line Dd2 (AID 1882); settings: Potency: Plasmodium falciparum Dd2 proliferation inhibition; also: nearly all actives have a fitted effect of over 65% in size; also: potency is read from the fitted curve at half-maximal effect
How it was run: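 SYBR Green I DNA fluorescence read-out, ex 485/em 535 nm. Signals were normalized to 0.29 uM artemisinin and DMSO wells, then corrected using vehicle-only plates flanking each stack. Parasite growth ran 72 h in erythrocytes before lysis.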

[17] = qHTS for differential inhibitors of proliferation of Plasmodium falciparum line HB3 (AID 1886); settings: Potency: Plasmodium falciparum HB3 proliferation inhibition;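 also: parasites grown with compound for 72 h before SYBR Green readout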; also: potency is read from the fitted curve at half-maximal effect
[18] = Cytometry Cell-Based qHTS for Inhibitors of the mTORC1 Signaling Pathway in MEF cells (AID 2668);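 also: Tsc2-/- p53-/- mouse embryonic fibroblasts stably re-expressing wild-type Tsc2; percent cells positive for phospho-rpS6 Ser235/236 relative to propidium iodide stain; series mostly up to about 38 µM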
How it was run: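 Phospho-rpS6 (Ser235/236) immunofluorescence over PI signal, scored as % positive cells using thresholds from 7.5 nM rapamycin and DMSO wells, after 24 h compound exposure of WT-Tsc2-rescued Tsc2-/-, p53-/- MEFs. PI cell count recorded for viability.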

[19] = target: RecQ-like DNA helicase BLM (Homo sapiens) (UniProt P54132); assay: qHTS Validation Assay for Inhibitors of Bloom's syndrome helicase (BLM) (AID 2364)
Chain of RecQ-like DNA helicase BLM (Homo sapiens) (P54132 whole entry, looked up): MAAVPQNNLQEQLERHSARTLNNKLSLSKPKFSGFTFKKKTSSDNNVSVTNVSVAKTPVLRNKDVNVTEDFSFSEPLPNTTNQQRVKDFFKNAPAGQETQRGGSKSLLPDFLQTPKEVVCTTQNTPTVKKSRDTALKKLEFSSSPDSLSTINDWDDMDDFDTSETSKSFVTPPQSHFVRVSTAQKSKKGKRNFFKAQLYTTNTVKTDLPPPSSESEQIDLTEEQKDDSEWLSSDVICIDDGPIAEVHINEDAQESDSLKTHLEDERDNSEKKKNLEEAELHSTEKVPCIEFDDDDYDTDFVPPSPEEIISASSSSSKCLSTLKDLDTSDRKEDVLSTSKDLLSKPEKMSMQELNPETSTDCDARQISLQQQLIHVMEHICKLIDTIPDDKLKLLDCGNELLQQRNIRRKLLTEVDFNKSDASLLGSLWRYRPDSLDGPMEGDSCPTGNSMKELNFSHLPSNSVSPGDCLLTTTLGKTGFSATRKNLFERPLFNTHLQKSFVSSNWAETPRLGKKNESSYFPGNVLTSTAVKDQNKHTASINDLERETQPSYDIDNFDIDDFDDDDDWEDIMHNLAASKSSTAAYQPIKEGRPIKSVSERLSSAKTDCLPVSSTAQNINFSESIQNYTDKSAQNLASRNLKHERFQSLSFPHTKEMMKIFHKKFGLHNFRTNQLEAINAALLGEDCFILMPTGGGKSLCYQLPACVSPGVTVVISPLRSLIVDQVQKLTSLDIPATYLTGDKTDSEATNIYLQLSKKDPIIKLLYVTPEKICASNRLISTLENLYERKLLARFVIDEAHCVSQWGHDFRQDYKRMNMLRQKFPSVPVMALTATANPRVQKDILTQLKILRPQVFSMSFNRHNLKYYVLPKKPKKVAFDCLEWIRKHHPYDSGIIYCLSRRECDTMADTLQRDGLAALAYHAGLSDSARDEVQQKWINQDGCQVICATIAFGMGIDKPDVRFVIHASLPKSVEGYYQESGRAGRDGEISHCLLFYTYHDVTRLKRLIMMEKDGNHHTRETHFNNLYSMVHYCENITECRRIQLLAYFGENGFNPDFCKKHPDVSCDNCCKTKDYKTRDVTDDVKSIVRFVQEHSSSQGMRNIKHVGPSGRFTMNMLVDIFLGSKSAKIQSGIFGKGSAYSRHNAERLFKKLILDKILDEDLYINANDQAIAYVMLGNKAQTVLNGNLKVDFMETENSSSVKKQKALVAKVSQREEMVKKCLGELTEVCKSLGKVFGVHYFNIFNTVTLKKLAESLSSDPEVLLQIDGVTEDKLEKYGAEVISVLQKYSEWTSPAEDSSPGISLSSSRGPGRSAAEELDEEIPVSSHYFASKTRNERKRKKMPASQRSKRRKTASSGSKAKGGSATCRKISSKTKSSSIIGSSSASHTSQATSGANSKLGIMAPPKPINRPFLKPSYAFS
How it was run: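 Forked 20-bp duplex substrate (200 nM, TAMRA/BHQ-2) plus 2 mM ATP added after 15 min compound preincubation with 50 nM enzyme, pH 8.0, poly(dI-dC) 2.5 ug/ml. Strand separation followed by fluorescence (525/598 nm) over 2 h, normalized to enzyme-free and DMSO controls.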

Structure (SMILES)	Potency [1]	outcome [2]	Potency [3]	Potency [4]	Potency [5]	Potency [6]	Potency [7]	Potency [8]	outcome [9]	Potency [10]	outcome [11]	Potency [12]	Potency [13]	Potency [14]	outcome [15]	Potency [16]	Potency [17]	Potency [18]	Potency [19]
CCCN1C[C@H](CSC)C[C@@H]2c3cccc4[nH]cc(c34)C[C@H]21	inactive	inactive	inactive	11.2 µM (active)	5.62 µM (active)	11.2 µM (active)	11.2 µM (active)	4.47 µM (active)	inactive	inactive	inactive	inactive	inactive	inactive	inactive				
C[N+](C)(C)CCOC(N)=O	inactive	inactive	inactive	inactive	inactive	inactive	inactive	inactive	inactive	inactive	inactive	inactive	inactive	inactive	inactive	inactive	inactive	inactive	
CC(C)NNC(=O)c1ccncc1	inactive	inactive	inactive	inactive	inactive	inactive	inactive	inactive	inactive	inactive	inactive	inactive	inactive	inactive	inactive	inactive	inactive	inactive	inactive
COc1cc2c(cc1OC)-c1cc(=Nc3c(C)cc(C)cc3C)n(C)c(=O)n1CC2	inactive	inactive	inactive	2.24 µM (active)	2.24 µM (active)	2 µM (active)	3.98 µM (active)	3.55 µM (active)		inactive	inactive	inactive	inactive			8.91 µM (active)	3.55 µM (active)	inactive	
CCN1CCc2nc(N)oc2CC1	inactive	inactive	inactive	inactive	inactive	inactive	inactive	inactive	inactive	inactive	inactive	inactive	inactive	inactive	inactive	inactive	inactive	inactive	
CC(=O)OC(C)C[N+](C)(C)C (stereo not drawn)	inactive	inactive	inactive	inactive	inactive	inactive	inactive	inactive	inactive	inactive	inactive	inactive	inactive	inactive	inactive	inactive	inactive	inactive	
CC(=O)Nc1nnc(S(N)(=O)=O)s1	inactive	inactive	inactive	inactive	inactive	inactive	inactive	inactive	inactive	inactive	inactive	inactive	inactive		inactive	inactive	inactive	inactive	
Nc1ncn([C@@H]2O[C@H](CO)[C@@H](O)[C@H]2O)c(=O)n1	inactive	inactive	inactive	inactive	inactive	inactive	inactive	inactive	inactive	inactive		inactive			inactive	inactive	inactive		
CC1=NS(=O)(=O)c2cc(Cl)ccc2N1	inactive	inactive	inactive	inactive	inactive	inactive	inactive	inactive	inactive	inactive	inactive	inactive	inactive	inactive		inactive	inactive		inactive
Cc1nc2ccccn2c(=O)c1CCN1CCC(C(=O)c2ccc(F)cc2)CC1	inactive	inactive	inactive	7.94 µM (active)	11.2 µM (active)	10 µM (active)		7.94 µM (active)	inactive	inactive	inactive	inactive	inactive						inactive
O=C(O)CCCCCCCC(=O)O	inactive	inactive	inactive	inactive	inactive	inactive	inactive	inactive	inactive	inactive	inactive	inactive	inactive	inactive		inactive	inactive	inactive	inactive
Cc1ccc(Cl)c(Nc2ccccc2C(=O)O)c1Cl	inactive	inactive	inactive	inactive	inactive	inactive	inactive	inactive	inactive	inactive	inactive	inactive	inactive	14.1 µM (active)		inactive	inactive		
c1cnc(N2CCN(Cc3ccc4c(c3)OCO4)CC2)nc1	inactive	inactive	inactive	inactive		inactive	inactive		inactive	inactive	inactive	inactive	inactive	inactive	inactive	inactive	inactive	inactive	inactive
CCCCCN(CCCCC)C(=O)C(CCC(=O)O)NC(=O)c1ccc(Cl)c(Cl)c1 (stereo not drawn)	inactive	inactive	inactive	inactive	inactive	inactive	inactive	inactive	inactive	inactive	inactive	inactive	inactive	inactive	inactive	inactive	inactive	inactive	
